Experiment [1] can be described thus: Nuclear factor erythroid 2-related factor 2/antioxidant responsive element (Nrf2/ARE) small molecule agonists: qHTS cell viability counter screen in human keratinocytes (AID 1919968; active = well fitted curve in the direction sought with a large enough effect in the repeat runs; an effect the other way counts as inactive or inconclusive; note: nearly all actives have a fitted effect of over 55% in size). The method in brief: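 In human HaCaT keratinocytes stably expressing an ARE-driven luciferase, compound exposure lasted 23 h at 37 C under 5% CO2. Viable cells are quantified with a protease-based fluorogenic reagent (CellTiter-Fluor) read 1 h after addition.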

The nature of experiment [2]: Nuclear factor erythroid 2-related factor 2/antioxidant responsive element (Nrf2/ARE) small molecule agonists: luciferase reporter gene qHTS assay in human keratinocytes (AID 1919969). Note: nearly all actives have a fitted effect of over 35% in size. For orientation: A reporter such as luciferase makes a cellular process visible.
Experiment [3] has as its target Gonadotropin-releasing hormone receptor (Homo sapiens) (UniProt P30968). Description: Human gonadotropin-releasing hormone receptor (GnRHR) small molecule agonists, calcium flux assay in GnRHR-HEK293 cells (AID 1920063). Note: nearly all actives have a fitted effect of over 35% in size. The essentials:
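Intracellular calcium rise is the read-out: engineered human GnRHR HEK293 cells, dye-loaded, are exposed to DMSO-dissolved compounds and fluorescence at Ex/Em 480/540 is tracked for 3 min.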
On the technique in general: Calcium assays in cells follow changes in intracellular calcium, usually with a dye or a luminescent sensor.

For experiment [4], the target named is KiSS-1 receptor (Homo sapiens) (UniProt Q969F8). Description: Human kisspeptin (KISS1R) small molecule agonists, calcium flux assay in KISS1R-HEK293 cells (AID 1920064; active = well fitted curve in the direction sought with a large enough effect in the repeat runs; an effect the other way counts as inactive or inconclusive). The essentials: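 Concentration-response testing used 15 concentrations in triplicate on human KISS1R-expressing HEK293 cells. Calcium-dependent fluorescence (Ex/Em 480/540) was followed kinetically for 3 min after compound transfer.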
Chain of KiSS-1 receptor (Homo sapiens) (Q969F8 whole entry, looked up): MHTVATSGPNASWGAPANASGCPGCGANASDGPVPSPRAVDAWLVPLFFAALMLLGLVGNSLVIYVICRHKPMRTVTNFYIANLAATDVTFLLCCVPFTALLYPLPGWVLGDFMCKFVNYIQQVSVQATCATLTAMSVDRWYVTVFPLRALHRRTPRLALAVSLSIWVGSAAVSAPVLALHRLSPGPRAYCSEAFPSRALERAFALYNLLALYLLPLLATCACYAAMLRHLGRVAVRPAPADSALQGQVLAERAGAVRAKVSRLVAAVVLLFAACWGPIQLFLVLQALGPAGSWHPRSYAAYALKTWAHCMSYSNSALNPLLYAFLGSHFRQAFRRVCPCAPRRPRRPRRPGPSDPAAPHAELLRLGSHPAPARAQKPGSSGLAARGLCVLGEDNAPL

Experiment [5] in a line: G protein-coupled receptor (GPCR) small molecule agonists, calcium flux assay: HEK293 wild type cell line counter screen (AID 1920065). The essentials:
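Fluorescence intensity signals activation. After overnight (18 h) culture and a 1 h calcium dye load at 37 C, compounds are added by pin tool and the plate read at 480/540 nm for 3 min in 1 s steps.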

A short description of experiment [6]: p53 small molecule agonists, cell-based qHTS assay with human liver microsomes (AID 1963577). The essentials:
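p53RE-bla reporter cells were pre-incubated 5 h at 37 C, then treated with compounds plus human liver microsomes (0.5 mg/mL final) and NADPH (0.5 mg/mL final) for 16 h at 37 C. Beta-lactamase activity was read by LiveBLAzer fluorescence after 2 h at room temperature.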
(In general: Quantitative high-throughput screening tests each substance at several concentrations.)

Experiment [7] in a line: p53 small molecule agonists, cell-based qHTS assay with rat liver microsomes (AID 1963578). The essentials: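 p53RE-bla cells were exposed to compounds together with rat liver microsomes (0.5 mg/mL final) and NADPH (0.5 mg/mL final) for 16 h at 37 C, then read by LiveBLAzer beta-lactamase fluorescence after 2 h at room temperature.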
Experiment [8] in a line: p53 small molecule agonists, cell-based qHTS assay with human liver microsomes: qHTS cell viability counter screen (AID 1963579). Note: nearly all actives have a fitted effect of over 45% in size. The method in brief:
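p53RE-bla cells (4,000/well) were pre-incubated 5 h at 37 C, then given compounds in DMSO plus human liver microsomes (0.5 mg/mL final) and NADPH (0.5 mg/mL final) for 16 h at 37 C. Viability was read by CellTiter-Glo luminescence.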

Experiment [9] is described as follows: p53 small molecule agonists, cell-based qHTS assay with rat liver microsomes: qHTS cell viability counter screen (AID 1963580). Note: nearly all actives have a fitted effect of over 45% in size. The essentials: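 After the beta-lactamase ratio was read, CellTiter-Glo was added to the same wells and luminescence measured at 30 min; cells had been treated 16 h at 37 C with compounds, rat liver microsomes and NADPH (0.5 mg/mL final each).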

Experiment [10] can be described thus: p53 small molecule agonists, cell-based qHTS assay: qHTS cell viability counter screen (AID 1963581). Note: nearly all actives have a fitted effect of over 45% in size. The method in brief: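 Luminescence from CellTiter-Glo, reflecting ATP content, serves as the cytotoxicity measure; it is taken after the 2 h reporter substrate step in HCT-116 p53RE-bla cells dosed for 16 h at 37 C.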
The nature of experiment [11]: p53 small molecule agonists, cell-based qHTS assay (AID 1963582; active = well fitted activation curve with a large enough effect in the signal ratio in the repeat runs, not every such curve was filed as active; the % refers to the signal ratio). The method in brief:
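After plating, p53RE-bla cells sat 5 h in the incubator; compounds or DMSO vehicle were pinned in; a 16 h incubation at 37 C followed; FRET substrate was added and, 2 h later at RT, fluorescence was measured.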

For experiment [12], the target named is 5-hydroxytryptamine receptor 2A (Homo sapiens) (UniProt P28223). Briefly: 5-hydroxytryptamine receptor 2A (HTR2A) small molecule antagonists, cell-based qHTS assay (AID 1963586). Note: nearly all actives have a fitted effect of over 45% in size. The method in brief:
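CHO cells stably expressing human HTR2A were plated for 18 h at 37 C, then loaded with calcium dye for 1 h. Compounds were preincubated 5 min at room temperature before DOI (4 nM solution) was added. Kinetic fluorescence was read for 3 min.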

Experiment [13] has the same target. Description: 5-hydroxytryptamine receptor 2A (HTR2A) small molecule agonists, cell-based qHTS assay (AID 1963587). Note: nearly all actives have a fitted effect of over 30% in size. The essentials: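 CHO cells stably expressing human HTR2A, plated 18 h, loaded with calcium dye 1 h at 37 C. Agonist mode: compounds added and intracellular calcium fluorescence recorded kinetically for 2 min at 1 sec intervals.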
Experiment [14] deals with Muscarinic acetylcholine receptor M1 (Homo sapiens) (UniProt P11229). Briefly: Cholinergic receptor muscarinic 1 (CHRM1) small molecule antagonists, cell-based qHTS assay (AID 1963588). Note: nearly all actives have a fitted effect of over 40% in size. Note: potency is the fitted concentration of half-maximal effect. The method in brief:
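Compounds were tested at 15 concentrations in three independent runs. Dye-loaded CHRM1-CHO cells were exposed 5 min at room temperature before stimulation by acetylcholine added at 50nM. Intracellular calcium was read kinetically on FDSS for 3 min.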

A short description of experiment [15]: cAMP Responsive Elements (CRE) small molecule agonists, cell-based qHTS assay (AID 1963590). The method in brief:
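Compound exposure lasted 3 h at 37 C/5% CO2 in CRE-bla HEK 293T cells grown in assay medium with 10% dialyzed FBS and 25 mM HEPES. Reporter signal came from LiveBLAzer B/G FRET substrate, 2 h, room temperature.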

Experiment [16] is described as follows: cAMP Responsive Elements (CRE) small molecule antagonists, cell-based qHTS assay (AID 1963591; active = well fitted inhibition curve with a large enough effect in the signal ratio in the repeat runs, not every such curve was filed as active; the % refers to the signal ratio). The essentials:
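Stimulation used NKH477 at a final 0.25 uM for 3 h in compound-treated CRE-bla HEK293T cells, seeded 18 h beforehand. Reporter activity was measured with LiveBLAzer B/G FRET substrate after 2 h at room temperature.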

The target in experiment [17] is Beta-2 adrenergic receptor (Homo sapiens) (UniProt P07550). Description: Adrenergic beta2 receptor (ADRB2) small molecule antagonists, cell-based qHTS assay (AID 1963592). Note: series mostly up to about 92 µM; nearly all actives have a fitted effect of over 50% in size. The essentials:
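Assay format: CHO-ADRB2 cells, 18-20hr seeding at 37C/5% CO2, then compound plus 1nM isoproterenol agonist mix for 0.5hr RT. Homogeneous time-resolved fluorescence cAMP detection after 1hr, expressed as 665/615 nm ratio.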

Experiment [18] addresses D(2) dopamine receptor (Homo sapiens) (UniProt P14416). Description: Dopamine D2 receptor (DRD2) small molecule agonists, cell-based qHTS assay (AID 1963594). Note: nearly all actives have a fitted effect of over 35% in size. The method in brief: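 HEK293 cells stably expressing human DRD2, pre-treated with PDE inhibitor Ro20-1724 (0.1 mM final) and compound 10 min at room temperature, then stimulated with NKH477 (200nM […]) for 30 min. cAMP read by HTRF (665/620 nm).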

Experiment [19] shares this target. Briefly: Dopamine D2 receptor (DRD2) small molecule antagonists, cell-based qHTS assay (AID 1963595; active = well fitted inhibition curve with a large enough effect in the signal ratio in the repeat runs, with a control signal flat; the % refers to the signal ratio). The essentials: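 HTRF cAMP read-out at 665 and 620 nm emission (340 nm excitation). Antagonist mode: compounds were tested against 12 nM quinpirole in DRD2-HEK293 cells, with 200 nM NKH477 raising cAMP and 0.1 mM Ro20-1724 blocking its breakdown.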
The target in experiment [20] is Muscarinic acetylcholine receptor M1 (Homo sapiens) (UniProt P11229). Description: Cholinergic receptor muscarinic 1 (CHRM1) small molecule agonists, cell-based qHTS assay (AID 1963589). Note: nearly all actives have a fitted effect of over 35% in size. The essentials:
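Fluorescent calcium dye reports M1 activation in stably transfected CHO cells. Compounds, 15 concentrations, added after 1 h dye loading at 37 C; kinetic reading at 1 sec intervals.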

“And” between values parts separate entries of the source, which are not always exact repeats. Identical values can stand only once. Records with an inconclusive call do not appear. A structure can be active in one record and inactive in another. The source made the active and inactive calls. Unless noted, calls come from the whole dose curve.

Eight compounds from PubChem BioAssay (Tox21) can be followed below.

Chain of Gonadotropin-releasing hormone receptor (Homo sapiens) (P30968 whole entry, looked up): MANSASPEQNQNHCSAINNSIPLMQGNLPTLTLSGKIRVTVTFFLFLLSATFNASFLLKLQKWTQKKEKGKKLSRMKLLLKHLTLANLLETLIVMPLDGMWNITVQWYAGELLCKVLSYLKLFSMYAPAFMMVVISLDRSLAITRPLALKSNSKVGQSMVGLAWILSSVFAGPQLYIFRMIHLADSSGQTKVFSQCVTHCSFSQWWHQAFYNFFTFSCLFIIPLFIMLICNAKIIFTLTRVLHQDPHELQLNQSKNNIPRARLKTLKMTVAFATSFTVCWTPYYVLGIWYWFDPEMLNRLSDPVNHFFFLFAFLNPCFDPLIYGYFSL
Chain of 5-hydroxytryptamine receptor 2A (Homo sapiens) (P28223 whole entry, looked up): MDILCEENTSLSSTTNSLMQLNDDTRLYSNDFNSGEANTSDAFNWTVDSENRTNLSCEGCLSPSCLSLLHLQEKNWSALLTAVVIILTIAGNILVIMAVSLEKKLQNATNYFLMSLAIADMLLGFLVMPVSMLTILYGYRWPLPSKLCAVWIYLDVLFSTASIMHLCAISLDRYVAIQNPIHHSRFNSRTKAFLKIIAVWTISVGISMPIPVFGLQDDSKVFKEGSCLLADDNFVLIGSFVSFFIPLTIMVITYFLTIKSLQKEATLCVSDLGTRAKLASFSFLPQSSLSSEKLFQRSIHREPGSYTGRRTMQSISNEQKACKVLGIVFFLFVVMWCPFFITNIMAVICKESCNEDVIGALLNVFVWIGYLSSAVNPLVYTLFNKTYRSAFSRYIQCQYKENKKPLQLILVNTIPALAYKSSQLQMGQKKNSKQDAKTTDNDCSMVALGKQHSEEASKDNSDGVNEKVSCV
Chain of D(2) dopamine receptor (Homo sapiens) (P14416 whole entry, looked up): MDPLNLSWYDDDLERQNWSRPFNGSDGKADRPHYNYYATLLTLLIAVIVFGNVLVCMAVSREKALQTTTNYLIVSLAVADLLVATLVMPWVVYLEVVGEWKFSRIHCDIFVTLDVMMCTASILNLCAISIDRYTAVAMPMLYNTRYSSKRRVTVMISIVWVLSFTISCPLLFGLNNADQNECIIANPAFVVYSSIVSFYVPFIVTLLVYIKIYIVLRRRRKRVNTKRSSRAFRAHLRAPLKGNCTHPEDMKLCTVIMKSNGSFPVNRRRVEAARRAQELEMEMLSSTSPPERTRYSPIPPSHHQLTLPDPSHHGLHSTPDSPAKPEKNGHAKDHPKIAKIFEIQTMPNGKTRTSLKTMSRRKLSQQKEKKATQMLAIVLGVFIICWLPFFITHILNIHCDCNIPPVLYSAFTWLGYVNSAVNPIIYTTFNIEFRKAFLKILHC
Chain of Muscarinic acetylcholine receptor M1 (Homo sapiens) (P11229 whole entry, looked up): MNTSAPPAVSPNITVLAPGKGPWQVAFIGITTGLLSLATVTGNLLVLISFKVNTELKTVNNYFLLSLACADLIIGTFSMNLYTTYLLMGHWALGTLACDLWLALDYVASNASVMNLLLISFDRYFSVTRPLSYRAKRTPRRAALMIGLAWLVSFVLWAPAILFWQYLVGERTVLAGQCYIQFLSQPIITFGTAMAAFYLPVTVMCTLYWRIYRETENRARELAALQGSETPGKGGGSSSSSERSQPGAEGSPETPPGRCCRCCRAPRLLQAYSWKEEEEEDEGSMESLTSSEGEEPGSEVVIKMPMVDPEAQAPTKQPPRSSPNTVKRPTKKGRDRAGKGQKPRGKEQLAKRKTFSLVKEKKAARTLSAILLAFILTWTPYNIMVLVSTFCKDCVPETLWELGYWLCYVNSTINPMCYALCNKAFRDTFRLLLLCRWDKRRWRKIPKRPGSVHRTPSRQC
Chain of Beta-2 adrenergic receptor (Homo sapiens) (P07550 whole entry, looked up): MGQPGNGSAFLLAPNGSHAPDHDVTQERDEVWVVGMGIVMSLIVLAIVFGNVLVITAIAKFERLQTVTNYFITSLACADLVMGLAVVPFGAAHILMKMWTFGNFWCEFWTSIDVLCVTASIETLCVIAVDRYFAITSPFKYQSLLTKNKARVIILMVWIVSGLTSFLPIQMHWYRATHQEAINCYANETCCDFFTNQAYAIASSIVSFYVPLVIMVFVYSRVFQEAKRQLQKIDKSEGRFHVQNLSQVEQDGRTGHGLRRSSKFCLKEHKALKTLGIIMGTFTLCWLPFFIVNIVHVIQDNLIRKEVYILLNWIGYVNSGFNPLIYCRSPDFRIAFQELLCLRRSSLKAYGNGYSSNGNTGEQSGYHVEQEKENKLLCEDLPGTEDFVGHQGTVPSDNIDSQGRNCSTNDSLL

In the case of `CCC12COCN1COC2`, the Potency result in experiment [1], in experiment [2], in experiment [3], in [4], in experiment [5] and in experiment [6] was “inactive” throughout. The Potency result in experiment [7], in experiment [8], in experiment [9], in experiment [10], in experiment [11] and in [12] was “inactive” in each case. Besides, the Potency result in experiment [13], in [14], in experiment [15], in experiment [16], in [17] and in experiment [18] was “inactive” throughout. Further, in [19], the Potency result was “inactive”.
For the compound `CCCCCCCCn1cc[n+](C)c1`, the Potency result in experiment [1], in [2], in [3], in experiment [4], in [5] and in [6] was “inactive” throughout. For the same compound, the Potency result in experiment [7], in experiment [8], in experiment [9], in experiment [10], in experiment [11] and in experiment [12] was “inactive” each time. The Potency entry in experiment [13], in experiment [20], in experiment [16], in experiment [17], in experiment [18] and in experiment [19] was “inactive” in each case. In addition, the Potency in experiment [14] is 9.41 µM (active) and 3.78 µM (active) and inactive.
For the compound `CCCCCCCCOC(=O)c1ccc(C(=O)OCCCCCCCC)c(C(=O)OCCCCCCCC)c1`, the Potency result in experiment [1], in experiment [2], in experiment [3], in experiment [4], in experiment [5] and in experiment [6] was “inactive” each time. In addition, the Potency result in [7], in experiment [8], in [9], in experiment [10], in [11] and in experiment [12] was “inactive” throughout. Also, the Potency result in experiment [13], in experiment [14], in experiment [20], in experiment [16], in [17] and in experiment [18] was “inactive” each time. Further, in experiment [19], the Potency entry was “inactive”.
`C[N+](=O)[O-]`: the Potency result in experiment [1], in experiment [2], in [3], in experiment [4], in experiment [5] and in experiment [6] was “inactive” throughout. Further, the Potency result in [7], in [8], in experiment [9], in experiment [10], in [11] and in [12] was “inactive” throughout. The Potency entry in experiment [13], in experiment [14], in experiment [20], in experiment [16], in [17] and in experiment [18] was “inactive” in each case. In [19], the Potency entry was “inactive”.
As for `CCC(C)(C#N)N=NC(C)(C#N)CC` (configuration not stated), the Potency entry in experiment [1], in experiment [2], in [3], in [4], in experiment [5] and in experiment [6] was “inactive” throughout. Also, the Potency entry in experiment [7], in experiment [8], in experiment [9], in experiment [10], in [11] and in experiment [12] was “inactive” each time. Moreover, the Potency result in [13], in experiment [14], in [15], in experiment [16], in [17] and in experiment [18] was “inactive” throughout. The Potency result in [19] was “inactive”.
On to `COC(=O)c1ccccc1N`, for which the Potency entry in [1], in experiment [2], in [3], in experiment [4], in [5] and in experiment [6] was “inactive” in each case. For the same compound, the Potency result in experiment [7], in experiment [8], in experiment [9], in [10], in [11] and in [12] was “inactive” each time. Besides, the Potency result in [13], in experiment [20], in experiment [15], in experiment [16], in experiment [17] and in experiment [18] was “inactive” each time. For the same compound, the Potency entry in experiment [19] was “inactive”.
As to `C=CC=O`, the Potency result in [1], in experiment [2], in experiment [3], in experiment [4], in [5] and in experiment [6] was “inactive” throughout. For the same compound, the Potency result in experiment [7], in experiment [8], in [9], in experiment [10], in experiment [11] and in [12] was “inactive” throughout. Besides, the Potency result in [13], in [14], in [15], in [16], in [17] and in [18] was “inactive” in each case. For the same compound, in experiment [19], the Potency result was “inactive”.
As for `Cc1ccc(CCl)cc1`, the Potency entry in [1], in [2], in experiment [3], in [4], in experiment [5] and in experiment [6] was “inactive” in each case. For the same compound, the Potency result in [7], in experiment [8], in [9], in experiment [10], in experiment [11] and in [12] was “inactive” in each case. In addition, the Potency entry in experiment [13], in [14], in experiment [15], in experiment [16], in [17] and in experiment [18] was “inactive” in each case. The Potency result in experiment [19] is “inactive”.
